Experiments:
Assay in all cases: log2 ratio of Biotin-Ahx-Ub-VS probe labelling (fragment/DMSO); higher = less target engagement (more negative = stronger competition), active = hit call of the paper (q ≤ 0.05, log2 ratio ≤ -1)
Settings in all cases: compound concentration: 200 uM; treatment time: 3 h
[1] = molecular target: USP9X (UniProt Q93008)
Outline: (§1)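 Labelled DUBs from HEK293T lysate were NeutrAvidin-enriched, digested with LysC and trypsin, and run by diaPASEF LC-MS/MS. Before that, each 495 µg sample in Tris/CHAPS/IGEPAL buffer with protease inhibitors was treated in triplicate with fragment at 200 µM or vehicle for 3 h, then with Biotin-Ahx-Ub-VS at 0.5 µM final for 1 h. Values are average log2 ratios of fragment over vehicle by unpaired t-test, based on global-median-normalised Spectronaut label-free quantities from proteins with ≥2 unique peptides.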

[2] = molecular target: UniProt O00487
Outline: as §1

[3] = molecular target: UniProt O00507
Outline: as §1

[4] = molecular target: UniProt P51784
Outline: as §1

[5] = molecular target: T1, UniProt Q5T2D3
T1 sequence (whole entry): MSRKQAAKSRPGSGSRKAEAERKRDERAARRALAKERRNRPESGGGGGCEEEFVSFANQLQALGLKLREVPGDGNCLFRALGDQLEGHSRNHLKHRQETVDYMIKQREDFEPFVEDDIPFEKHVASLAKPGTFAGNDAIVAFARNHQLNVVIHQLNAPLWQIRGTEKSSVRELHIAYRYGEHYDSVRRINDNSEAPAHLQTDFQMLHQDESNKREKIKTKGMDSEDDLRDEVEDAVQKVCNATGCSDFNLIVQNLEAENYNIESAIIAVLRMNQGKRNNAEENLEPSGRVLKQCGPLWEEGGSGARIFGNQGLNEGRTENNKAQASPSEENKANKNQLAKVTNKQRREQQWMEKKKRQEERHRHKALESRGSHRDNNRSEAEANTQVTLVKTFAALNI
Outline: as §1

[6] = molecular target: T2, UniProt Q8TE49
T2 sequence (whole entry): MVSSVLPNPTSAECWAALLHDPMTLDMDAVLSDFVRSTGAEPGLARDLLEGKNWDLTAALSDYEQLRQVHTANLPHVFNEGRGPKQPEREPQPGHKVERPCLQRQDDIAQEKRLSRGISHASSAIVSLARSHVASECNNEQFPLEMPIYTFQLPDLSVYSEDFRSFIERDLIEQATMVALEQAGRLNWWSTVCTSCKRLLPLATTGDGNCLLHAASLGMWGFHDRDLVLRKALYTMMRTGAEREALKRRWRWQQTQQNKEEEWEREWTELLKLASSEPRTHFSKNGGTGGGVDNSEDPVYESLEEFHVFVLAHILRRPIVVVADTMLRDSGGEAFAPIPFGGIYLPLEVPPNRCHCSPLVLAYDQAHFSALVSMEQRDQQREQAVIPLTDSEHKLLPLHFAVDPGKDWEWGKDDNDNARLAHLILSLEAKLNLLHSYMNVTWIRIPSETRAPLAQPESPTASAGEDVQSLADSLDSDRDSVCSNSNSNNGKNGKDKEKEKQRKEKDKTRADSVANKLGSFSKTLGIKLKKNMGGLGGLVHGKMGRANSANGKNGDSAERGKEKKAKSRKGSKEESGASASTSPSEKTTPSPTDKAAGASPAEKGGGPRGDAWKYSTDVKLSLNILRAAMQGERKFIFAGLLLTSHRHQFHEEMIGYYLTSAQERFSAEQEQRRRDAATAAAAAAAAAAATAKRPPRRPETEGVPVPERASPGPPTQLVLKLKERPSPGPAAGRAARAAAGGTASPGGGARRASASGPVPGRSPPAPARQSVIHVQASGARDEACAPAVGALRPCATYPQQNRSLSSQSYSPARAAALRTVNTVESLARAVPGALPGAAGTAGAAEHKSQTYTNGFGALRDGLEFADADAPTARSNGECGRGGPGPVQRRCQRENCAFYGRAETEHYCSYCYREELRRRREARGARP
Outline: as §1

[7] = molecular target: T3, UniProt Q9P2H5
T3 sequence (whole entry): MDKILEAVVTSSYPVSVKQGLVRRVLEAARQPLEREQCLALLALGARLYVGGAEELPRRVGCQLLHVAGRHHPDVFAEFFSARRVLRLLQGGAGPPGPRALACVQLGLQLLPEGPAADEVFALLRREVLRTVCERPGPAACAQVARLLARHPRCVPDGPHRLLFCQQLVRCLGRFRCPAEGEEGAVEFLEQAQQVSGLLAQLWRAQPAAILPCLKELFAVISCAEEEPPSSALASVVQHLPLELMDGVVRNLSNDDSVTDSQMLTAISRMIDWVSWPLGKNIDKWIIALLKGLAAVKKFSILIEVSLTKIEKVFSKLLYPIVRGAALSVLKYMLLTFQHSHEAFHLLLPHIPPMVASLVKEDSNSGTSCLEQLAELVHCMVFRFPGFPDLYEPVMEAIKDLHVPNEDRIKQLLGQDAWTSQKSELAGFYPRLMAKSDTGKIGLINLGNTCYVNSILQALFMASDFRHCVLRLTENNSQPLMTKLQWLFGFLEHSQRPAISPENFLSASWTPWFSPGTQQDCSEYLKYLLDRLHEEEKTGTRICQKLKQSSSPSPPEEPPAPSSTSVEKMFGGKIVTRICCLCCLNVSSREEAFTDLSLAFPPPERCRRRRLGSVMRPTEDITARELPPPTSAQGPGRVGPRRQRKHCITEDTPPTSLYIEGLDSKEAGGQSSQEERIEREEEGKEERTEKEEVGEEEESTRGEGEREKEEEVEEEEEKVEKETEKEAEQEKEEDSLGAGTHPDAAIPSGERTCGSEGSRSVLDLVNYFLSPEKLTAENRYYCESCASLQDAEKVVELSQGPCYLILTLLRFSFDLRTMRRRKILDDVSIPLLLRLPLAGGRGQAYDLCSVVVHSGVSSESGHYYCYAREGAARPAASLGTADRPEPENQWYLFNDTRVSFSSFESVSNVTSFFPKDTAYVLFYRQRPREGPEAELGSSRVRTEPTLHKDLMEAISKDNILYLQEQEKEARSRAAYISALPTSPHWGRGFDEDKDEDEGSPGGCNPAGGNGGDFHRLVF
Outline: as §1

[8] = molecular target: T4, UniProt Q9UGI0
T4 sequence (whole entry): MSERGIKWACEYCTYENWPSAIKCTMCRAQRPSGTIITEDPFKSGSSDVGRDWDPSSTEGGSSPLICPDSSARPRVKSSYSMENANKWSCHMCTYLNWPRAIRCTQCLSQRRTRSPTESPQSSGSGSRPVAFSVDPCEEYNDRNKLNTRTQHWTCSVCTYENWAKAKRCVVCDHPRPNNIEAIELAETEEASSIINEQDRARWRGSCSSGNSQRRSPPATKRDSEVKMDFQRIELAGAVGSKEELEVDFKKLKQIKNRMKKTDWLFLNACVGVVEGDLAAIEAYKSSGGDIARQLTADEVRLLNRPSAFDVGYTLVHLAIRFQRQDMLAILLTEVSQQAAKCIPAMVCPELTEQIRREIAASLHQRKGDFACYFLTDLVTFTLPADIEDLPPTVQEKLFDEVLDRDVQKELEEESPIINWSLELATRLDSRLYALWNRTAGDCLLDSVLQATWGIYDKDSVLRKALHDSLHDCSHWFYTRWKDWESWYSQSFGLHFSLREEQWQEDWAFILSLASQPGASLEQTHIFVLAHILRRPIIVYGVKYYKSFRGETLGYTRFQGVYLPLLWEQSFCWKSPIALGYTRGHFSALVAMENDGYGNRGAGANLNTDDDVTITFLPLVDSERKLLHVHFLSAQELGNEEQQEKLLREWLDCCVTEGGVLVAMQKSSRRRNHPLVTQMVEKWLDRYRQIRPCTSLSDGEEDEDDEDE
Outline: as §1

[9] = molecular target: T5, YOD1 (UniProt Q5VVQ6)
T5 sequence (whole entry): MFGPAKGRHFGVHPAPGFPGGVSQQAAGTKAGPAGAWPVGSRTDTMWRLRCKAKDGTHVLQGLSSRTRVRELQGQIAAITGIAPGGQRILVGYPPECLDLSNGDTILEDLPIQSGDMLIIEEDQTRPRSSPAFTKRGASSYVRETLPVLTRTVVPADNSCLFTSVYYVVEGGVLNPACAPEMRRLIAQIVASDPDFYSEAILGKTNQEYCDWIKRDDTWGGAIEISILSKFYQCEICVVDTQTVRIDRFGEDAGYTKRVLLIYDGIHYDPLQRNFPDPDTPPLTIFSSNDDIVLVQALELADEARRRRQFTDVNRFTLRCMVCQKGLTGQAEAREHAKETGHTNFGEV
Outline: as §1

Measured: log2 ratio of Biotin-Ahx-Ub-VS probe labelling

Sequence of USP9X (Q93008 whole entry, the tested form may be a part): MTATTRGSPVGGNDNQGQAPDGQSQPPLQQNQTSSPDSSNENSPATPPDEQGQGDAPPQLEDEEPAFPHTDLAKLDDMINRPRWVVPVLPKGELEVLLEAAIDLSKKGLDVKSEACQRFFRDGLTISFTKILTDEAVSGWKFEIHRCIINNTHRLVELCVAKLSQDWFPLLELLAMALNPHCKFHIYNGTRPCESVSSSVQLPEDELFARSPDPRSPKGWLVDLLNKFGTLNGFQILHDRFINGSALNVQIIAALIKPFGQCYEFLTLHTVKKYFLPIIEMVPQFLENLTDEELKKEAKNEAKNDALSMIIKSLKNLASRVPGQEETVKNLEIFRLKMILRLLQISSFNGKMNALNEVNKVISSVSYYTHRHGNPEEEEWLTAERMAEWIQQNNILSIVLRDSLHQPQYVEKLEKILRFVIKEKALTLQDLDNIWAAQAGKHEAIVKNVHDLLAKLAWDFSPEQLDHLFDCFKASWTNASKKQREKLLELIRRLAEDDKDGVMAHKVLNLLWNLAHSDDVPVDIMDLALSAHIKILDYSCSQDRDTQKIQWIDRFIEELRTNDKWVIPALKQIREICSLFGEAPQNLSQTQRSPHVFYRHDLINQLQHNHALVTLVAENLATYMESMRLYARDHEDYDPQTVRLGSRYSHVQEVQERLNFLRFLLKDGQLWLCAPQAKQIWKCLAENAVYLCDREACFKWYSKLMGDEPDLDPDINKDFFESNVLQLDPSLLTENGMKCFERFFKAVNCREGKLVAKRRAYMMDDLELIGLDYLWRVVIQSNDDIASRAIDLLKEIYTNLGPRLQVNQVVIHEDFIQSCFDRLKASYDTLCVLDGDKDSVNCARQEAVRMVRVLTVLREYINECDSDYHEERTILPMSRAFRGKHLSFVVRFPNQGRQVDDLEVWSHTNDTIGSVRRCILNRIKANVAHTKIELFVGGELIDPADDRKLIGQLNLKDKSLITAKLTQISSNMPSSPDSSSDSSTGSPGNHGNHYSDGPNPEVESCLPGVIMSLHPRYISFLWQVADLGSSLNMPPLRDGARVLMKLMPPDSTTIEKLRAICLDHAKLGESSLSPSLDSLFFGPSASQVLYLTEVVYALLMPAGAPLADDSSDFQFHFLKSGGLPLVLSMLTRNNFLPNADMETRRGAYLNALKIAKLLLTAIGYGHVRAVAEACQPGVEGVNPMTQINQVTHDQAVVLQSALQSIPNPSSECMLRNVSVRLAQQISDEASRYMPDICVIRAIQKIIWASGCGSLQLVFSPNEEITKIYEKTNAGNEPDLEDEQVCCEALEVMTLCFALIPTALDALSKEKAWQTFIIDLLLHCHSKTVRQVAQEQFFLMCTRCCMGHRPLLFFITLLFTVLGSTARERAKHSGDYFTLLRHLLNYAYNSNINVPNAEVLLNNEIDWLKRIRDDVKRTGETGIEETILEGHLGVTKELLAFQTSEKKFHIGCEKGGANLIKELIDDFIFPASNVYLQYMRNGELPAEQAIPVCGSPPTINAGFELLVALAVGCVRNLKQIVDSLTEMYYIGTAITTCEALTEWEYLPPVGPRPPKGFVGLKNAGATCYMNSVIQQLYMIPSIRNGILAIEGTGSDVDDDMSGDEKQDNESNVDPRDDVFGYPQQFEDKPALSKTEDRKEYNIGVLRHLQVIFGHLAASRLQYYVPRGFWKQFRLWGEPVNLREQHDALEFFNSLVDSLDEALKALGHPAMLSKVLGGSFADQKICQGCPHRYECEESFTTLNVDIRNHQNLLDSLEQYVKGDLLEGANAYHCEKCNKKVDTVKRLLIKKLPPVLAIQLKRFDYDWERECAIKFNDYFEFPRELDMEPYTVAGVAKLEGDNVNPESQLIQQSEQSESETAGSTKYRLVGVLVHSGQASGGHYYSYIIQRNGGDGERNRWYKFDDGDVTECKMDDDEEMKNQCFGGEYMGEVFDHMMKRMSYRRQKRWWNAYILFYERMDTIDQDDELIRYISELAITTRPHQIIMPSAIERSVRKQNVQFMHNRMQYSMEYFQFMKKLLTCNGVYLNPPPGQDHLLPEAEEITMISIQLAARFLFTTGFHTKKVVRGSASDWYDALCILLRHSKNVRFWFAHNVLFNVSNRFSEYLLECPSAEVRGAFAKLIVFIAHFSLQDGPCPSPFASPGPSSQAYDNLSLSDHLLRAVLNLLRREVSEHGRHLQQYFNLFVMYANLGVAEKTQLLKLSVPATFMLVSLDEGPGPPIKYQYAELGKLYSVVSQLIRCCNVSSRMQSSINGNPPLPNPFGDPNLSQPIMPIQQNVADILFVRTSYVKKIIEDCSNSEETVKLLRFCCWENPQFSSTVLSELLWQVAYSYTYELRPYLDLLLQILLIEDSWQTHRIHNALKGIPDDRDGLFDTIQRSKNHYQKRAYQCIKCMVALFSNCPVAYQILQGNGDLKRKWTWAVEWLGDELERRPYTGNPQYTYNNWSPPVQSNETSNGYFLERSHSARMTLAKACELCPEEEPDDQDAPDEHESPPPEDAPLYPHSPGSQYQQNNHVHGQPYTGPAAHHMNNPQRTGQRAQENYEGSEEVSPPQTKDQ
Sequence of UniProt O00507 (O00507 whole entry): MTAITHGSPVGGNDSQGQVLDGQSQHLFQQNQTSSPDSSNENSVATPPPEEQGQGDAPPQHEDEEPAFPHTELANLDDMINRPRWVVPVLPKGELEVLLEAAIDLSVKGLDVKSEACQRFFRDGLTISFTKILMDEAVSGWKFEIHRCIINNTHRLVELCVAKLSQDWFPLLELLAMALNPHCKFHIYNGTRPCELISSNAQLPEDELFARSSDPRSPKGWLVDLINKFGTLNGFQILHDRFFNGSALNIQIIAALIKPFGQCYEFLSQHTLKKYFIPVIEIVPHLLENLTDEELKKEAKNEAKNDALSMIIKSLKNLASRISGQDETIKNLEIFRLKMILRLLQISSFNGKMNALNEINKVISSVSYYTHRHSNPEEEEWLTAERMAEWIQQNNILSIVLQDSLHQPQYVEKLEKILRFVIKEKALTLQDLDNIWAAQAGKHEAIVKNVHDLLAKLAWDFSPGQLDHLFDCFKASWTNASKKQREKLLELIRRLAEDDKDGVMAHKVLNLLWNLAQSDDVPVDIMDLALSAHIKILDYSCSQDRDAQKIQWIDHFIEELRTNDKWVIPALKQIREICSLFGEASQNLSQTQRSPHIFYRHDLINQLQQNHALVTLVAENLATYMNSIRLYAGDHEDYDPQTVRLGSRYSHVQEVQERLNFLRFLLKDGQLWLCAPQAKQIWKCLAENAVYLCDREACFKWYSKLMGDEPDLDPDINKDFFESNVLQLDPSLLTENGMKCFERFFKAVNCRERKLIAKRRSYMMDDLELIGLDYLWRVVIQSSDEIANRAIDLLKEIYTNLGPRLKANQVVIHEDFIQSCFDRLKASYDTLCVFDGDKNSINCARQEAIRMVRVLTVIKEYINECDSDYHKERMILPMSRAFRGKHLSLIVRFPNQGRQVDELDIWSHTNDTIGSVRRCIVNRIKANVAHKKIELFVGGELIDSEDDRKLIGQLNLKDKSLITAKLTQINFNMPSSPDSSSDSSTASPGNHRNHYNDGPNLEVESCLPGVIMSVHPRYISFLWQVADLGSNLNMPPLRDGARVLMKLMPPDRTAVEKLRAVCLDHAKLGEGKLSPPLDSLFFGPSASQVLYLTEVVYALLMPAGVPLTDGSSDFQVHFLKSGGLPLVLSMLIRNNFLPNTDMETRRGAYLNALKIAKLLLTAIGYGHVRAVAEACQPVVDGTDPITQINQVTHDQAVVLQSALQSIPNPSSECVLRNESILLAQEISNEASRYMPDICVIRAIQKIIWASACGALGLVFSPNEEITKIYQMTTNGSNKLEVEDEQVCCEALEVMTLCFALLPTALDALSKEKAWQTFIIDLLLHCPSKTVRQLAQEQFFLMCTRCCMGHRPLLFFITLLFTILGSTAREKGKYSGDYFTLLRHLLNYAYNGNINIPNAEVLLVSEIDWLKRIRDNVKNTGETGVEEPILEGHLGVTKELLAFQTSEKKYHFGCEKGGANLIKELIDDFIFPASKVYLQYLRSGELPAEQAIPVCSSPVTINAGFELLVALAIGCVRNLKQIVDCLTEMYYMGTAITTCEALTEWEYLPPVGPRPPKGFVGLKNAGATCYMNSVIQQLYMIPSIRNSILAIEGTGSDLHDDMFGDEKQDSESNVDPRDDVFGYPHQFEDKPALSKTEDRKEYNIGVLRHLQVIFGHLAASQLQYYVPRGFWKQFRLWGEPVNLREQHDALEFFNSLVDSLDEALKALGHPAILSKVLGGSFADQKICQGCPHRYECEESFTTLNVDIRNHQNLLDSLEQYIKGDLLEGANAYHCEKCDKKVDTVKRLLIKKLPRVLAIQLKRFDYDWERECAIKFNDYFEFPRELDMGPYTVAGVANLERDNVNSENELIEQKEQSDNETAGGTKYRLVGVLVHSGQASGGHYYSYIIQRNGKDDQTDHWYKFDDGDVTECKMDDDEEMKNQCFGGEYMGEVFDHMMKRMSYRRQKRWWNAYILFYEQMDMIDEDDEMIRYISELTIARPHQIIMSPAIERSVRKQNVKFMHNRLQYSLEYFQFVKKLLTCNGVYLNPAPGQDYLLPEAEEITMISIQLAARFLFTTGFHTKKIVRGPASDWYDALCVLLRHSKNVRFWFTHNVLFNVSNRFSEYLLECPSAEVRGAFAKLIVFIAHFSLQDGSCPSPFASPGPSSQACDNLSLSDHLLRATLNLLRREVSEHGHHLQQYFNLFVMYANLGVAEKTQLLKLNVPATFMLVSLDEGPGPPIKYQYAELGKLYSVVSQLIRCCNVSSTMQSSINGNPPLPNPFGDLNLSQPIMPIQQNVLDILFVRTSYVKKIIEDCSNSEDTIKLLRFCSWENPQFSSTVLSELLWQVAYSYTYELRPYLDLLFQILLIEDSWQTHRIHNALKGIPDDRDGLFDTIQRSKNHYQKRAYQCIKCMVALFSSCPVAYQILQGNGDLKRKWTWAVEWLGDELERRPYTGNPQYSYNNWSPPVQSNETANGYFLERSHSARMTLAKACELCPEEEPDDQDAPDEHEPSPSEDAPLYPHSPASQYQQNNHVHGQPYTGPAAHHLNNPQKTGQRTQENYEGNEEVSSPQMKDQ

CC(=O)C1CCCCN1C(=O)CCl (centres undefined)
inactive: [1] -0.034 | [2] -0.0675 | [3] 0.17 | [4] 0.028 | [5] -0.0455 | [6] -0.492 | [7] -0.14 | [8] 0.121 | [9] -0.0382

From the supplement of paper PMC11732987, “Enantioselective OTUD7B fragment discovery through chemoproteomics screening and high-throughput optimisation” (Communications Chemistry, 2025)
